# Screening data: PubChem BioAssay, Broad Institute
# Wnt act – Wnt/beta-catenin pathway activators, primary screen, cell-based, plate reader, single point. Wnt/beta-catenin reporter cell assay, activator. hit rate 1.2% among 300,000. AID 743398, 2014. activation, % at 9.35 µM; in the data active means activation above about 30%, passing the limit was not always enough; inconclusive means no clear call, values can overlap the other calls;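 further: 0% = neutral control wells and 100% = positive control wells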
# PAX8 inh HTS – inhibitors of PAX8-driven TPO luciferase reporter, primary screen, RMG-I cells, single concentration; SteadyGlo, 24 h; AID 652154, 2013; inhibition, % at 12.6 µM; hit rate 1.2% among 360,000;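 active means mean replicate inhibition at least 60% with every replicate also reaching 60%; inconclusive means only one of the two criteria is met; inactive means mean below 60% and not all replicates reaching 60%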;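 further: luciferase light reporting Pax8 driven TPO promoter activity; plate controls were median of neutral control wells for no effect and mitoxantrone controls for full effect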
# MITF act – activators of MITF-driven TRPM1 promoter reporter, primary screen, cell-based, SK-MEL-5, luciferase, single point. SK-MEL-5 TRPM1-promoter luciferase, 24 h; % of positive control, neutral wells = 0. activation, % at 12.5 µM. hit rate 0.75% among 300,000. AID 588334, 2011;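 active means mean activation of at least 80% with every replicate also reaching 80%; inconclusive means mean reaches 80% but some replicate falls short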;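 further: 0% = neutral control wells and 100% = parthenolide positive control wells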
# EWS-Fli block – EWS/Fli-driven NR0B1 reporter inhibitors, primary screen, A673 cells, NR0B1 luciferase, luminescence, MLPCN library; viability-normalised; hit rate 0.67% among 350,000; inhibition, % at 12.6 µM;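 active means mean inhibition of at least 50% after viability correction, with every replicate also passing that limit; inconclusive means mean reaches 50% but only one of two replicates passes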;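 further: firefly luciferase signal divided by Alamar Blue viability fluorescence both relative to DMSO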
# esBAF inh – Bmi1 luciferase reporter increase in mESCs, primary screen, esBAF inhibitor project, mouse ES cells, Bmi1 luciferase knock-in, single point | hit rate 2% among 350,000 | AID 602393, 2012 | 24 h; 100% = twice the neutral-well signal | reporter increase, % at 12.5 µM; in the data active means activation above about 40%; inconclusive means no clear call, values can overlap the other calls;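 further: 0% = median of the plate's neutral control wells and 100% = double that signal; a rise in the Bmi1 reporter signal indicates esBAF inhibition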
# MITF TRPM1 inh – inhibitors of MITF-dependent TRPM1 promoter reporter, primary screen, cell-based, SK-MEL-5, single point, luciferase; inhibition, % at 12.5 µM; SK-MEL-5 TRPM1 promoter luciferase, 24 h; hit rate 0.83% among 330,000;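 active means mean inhibition across replicates of 60% or more, whatever share of single replicates reaches that level; inconclusive means some that reach 60%, reason not given; inactive means mean inhibition across replicates below 60%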
# * hit, by the source's call; ? = inconclusive; / = no result shown. Sampled rows, rich in hits. Any-hit rate of the full collection: about 4%.
SMILES,Wnt act,PAX8 inh HTS,MITF act,EWS-Fli block,esBAF inh,MITF TRPM1 inh
CO[C@@H]1CN(C)C(=O)c2ccc(NC(=O)c3cc(C)on3)cc2OC[C@@H](C)N(C(C)=O)C[C@@H]1C,/,/,/,1.3,-6.1,/
CCCNC(=O)C[C@@H]1C[C@@H]2c3cc(NC(=O)Cc4ccncc4)ccc3O[C@@H]2[C@@H](CO)O1,/,3.8,/,8.4,-3.9,/
C[C@@H](NC(=O)C[C@@H]1CC[C@@H](NC(=O)Cc2ccccn2)[C@H](CO)O1)c1ccccc1,/,-10.6,/,3.2,-1.0,/
O=C(CC1CC1)N1CC2(C1)[C@H](c1ccccc1)[C@@H](CO)N2Cc1cccc(F)c1,/,1.8,/,6.7,/,/
O=C(C[C@@H]1CC[C@@H]2[C@H](COC[C@H](O)CN2C(=O)c2ccccn2)O1)NC1CCC1,/,/,/,/,3.4,/
COc1ccc(NC(=O)CSc2ccccn2)cc1,35.6*,-128.2,/,/,29.2,-36.4
CCCn1nnc(NC(=O)c2cc3ccccc3o2)n1,12.2,/,71.4,-82.4,50.2*,-66.7
O=C1NC(=Nc2ccccc2)S/C1=C/c1cccs1,51.2*,-158.8,48.2,-62.8,/,-39.0
O=C(COc1ccc(C(=O)c2ccccc2)cc1)NC1CCCCC1,-3.2,20.9,10.2,9.7,/,-11.5
OC[C@@H]1[C@H](c2ccc(-c3ccc(F)cc3)cc2)[C@@H]2CN(CCC(F)(F)F)CCCCN12,/,93.4*,/,/,/,/
O=S(=O)(N[C@@H]1CC[C@H](CCn2cc(-c3ccccc3F)nn2)O[C@H]1CO)c1ccc(Cl)cc1,/,28.7,/,4.0,7.9,/
Cc1ccsc1C(=O)OCC(=O)N(C)C1CCCCC1,48.4*,-128.2,15.9,-44.2,-4.8,-16.5
COC(=O)C[C@H]1C[C@H]2c3cc(NC(=O)Nc4ccccc4)ccc3O[C@H]2[C@H](CO)O1,/,-21.6,/,-8.7,0.9,/
C[C@H]1CCCCO[C@@H](CN(C)S(=O)(=O)c2ccc(Cl)cc2)[C@@H](C)CN([C@@H](C)CO)C(=O)c2cc(NS(=O)(=O)c3ccccc3)ccc2O1,-2.3,?,/,8.1,5.4,/
Oc1ccc(F)c2cccnc12,7.3,94.5*,-9.3,7.8,-0.9,10.0
C[C@H]1CN([C@@H](C)CO)C(=O)c2cc(NS(C)(=O)=O)ccc2O[C@@H]1CN(C)C(=O)Nc1ccc(C(F)(F)F)cc1,/,-19.6,/,-2.2,-4.1,/
COC(=O)c1cnc(SCC(=O)c2ccccc2)n1C,32.5*,-152.5,33.3,-37.2,15.2,-31.4
Cn1c(SCC(=O)Nc2cccc(S(=O)(=O)NC3=NCCCCC3)c2)nnc1-c1ccncc1,-1.7,31.5,4.1,-16.7,/,-3.8
Cc1ccc(N=Cc2sc(O)c3ccccc23)c(C)c1,0.0,-112.1,/,/,74.4*,-51.4
CCOC(=O)C1(Cc2ccccc2)CCCN(C2CCN(C(C)=O)CC2)C1 (stereo unspecified),0.9,11.2,-1.3,1.8,-1.3,1.4
CC=Cc1ccc2n(c1=O)C[C@@H]1[C@@H](CO)[C@H](C(=O)OC)N(C(C)=O)[C@H]21 (mixture of isomers),/,/,/,12.6,-2.4,/
Cc1sc2ncnc(Sc3nnnn3-c3ccccc3)c2c1C,/,/,-66.9,/,-5.0,69.0*
COc1ccc(S(=O)(=O)N(C)C[C@H]2OCCCC[C@@H](C)Oc3ccc(NC(=O)Nc4ccc(C(F)(F)F)cc4)cc3C(=O)N([C@@H](C)CO)C[C@H]2C)cc1,/,8.1,/,-4.2,-5.3,/
CCCC[n+]1ccn(C2=C([O-])c3ccccc3C(=O)/C2=N\S(=O)(=O)c2ccccc2)c1,-1.0,43.9,-95.8,/,-2.9,96.0*
Cc1ccn2c(Nc3ccccc3)c(-c3ccccn3)nc2c1,-11.6,18.4,-65.3,51.9*,-27.9,?
Cc1ccccc1/C=C1\CCCc2ccccc2C1=O,77.4*,-171.9,/,/,82.0*,-69.2
CCCOc1ccc(C(=O)Nc2ccc(NC(=O)c3cccs3)cc2)cc1,-0.8,-32.5,10.9,-18.3,3.7,-10.2
O=C(Nc1ccc(NC(=O)c2cccs2)cc1)c1cccs1,6.4,-84.1,?,-75.3,53.3*,-79.1
COCC(=O)N1[C@H](C#N)[C@@H](c2ccccc2-c2ccccc2F)[C@H]1CO,/,/,/,0.2,/,/
